# In article PMC7862700, “An all-to-all approach to the identification of sequence-specific readers for epigenetic DNA modifications on cytosine”:
# Tests used:
# Assay in all cases: DAPPL (digital affinity profiling via proximity ligation, sequencing); 10 mM Tris-HCl pH 7.5, 50 mM NaCl, 1 mM DTT, 4% glycerol, room temperature, 30 min; GST-TFs on glutathione beads, 16-mer random dsDNA library, 0.1% formaldehyde crosslink after washing; high values mean tight binding
# FLI1 = biological target: T1, FLI1 (Homo sapiens, UniProt Q01543 1-452); conditions: protein: recombinant; tags: N-terminal GST; dsDNA, one strand shown
# T1 sequence: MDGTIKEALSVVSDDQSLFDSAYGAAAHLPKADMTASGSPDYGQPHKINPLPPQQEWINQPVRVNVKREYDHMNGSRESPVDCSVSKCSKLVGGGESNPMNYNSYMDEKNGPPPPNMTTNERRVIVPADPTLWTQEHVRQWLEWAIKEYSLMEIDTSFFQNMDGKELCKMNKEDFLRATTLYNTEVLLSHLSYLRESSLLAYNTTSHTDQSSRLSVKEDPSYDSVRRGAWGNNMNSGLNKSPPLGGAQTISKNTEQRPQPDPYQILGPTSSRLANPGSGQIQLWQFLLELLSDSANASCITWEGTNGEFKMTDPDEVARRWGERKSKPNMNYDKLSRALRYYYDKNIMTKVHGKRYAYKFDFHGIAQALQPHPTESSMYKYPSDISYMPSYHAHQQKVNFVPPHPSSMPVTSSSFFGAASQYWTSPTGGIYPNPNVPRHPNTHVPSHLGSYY
# Summary of the method: (§1)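 Beads coated with glutathione captured GST-fused human transcription factors that had been expressed in yeast, and the factors were then given DNA barcodes and pooled with a tag-only sample. The pools were incubated with 200 nmole of a random double-stranded 16-mer DNA library in Tris/NaCl/DTT/glycerol buffer for 30 min at room temperature, washed, crosslinked with 0.1% formaldehyde and proximity-ligated with BsaI/T4 ligase at 37 °C for 1 h. PCR amplification and Illumina NextSeq500 sequencing came last. Binding signal is each hexamer's read frequency for a factor divided by its frequency for the tag-only sample.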
# ELK1 = biological target: T2, ELK1 (Homo sapiens, UniProt P19419 1-428); conditions: protein: recombinant; tags: N-terminal GST; dsDNA, one strand shown
# T2 sequence: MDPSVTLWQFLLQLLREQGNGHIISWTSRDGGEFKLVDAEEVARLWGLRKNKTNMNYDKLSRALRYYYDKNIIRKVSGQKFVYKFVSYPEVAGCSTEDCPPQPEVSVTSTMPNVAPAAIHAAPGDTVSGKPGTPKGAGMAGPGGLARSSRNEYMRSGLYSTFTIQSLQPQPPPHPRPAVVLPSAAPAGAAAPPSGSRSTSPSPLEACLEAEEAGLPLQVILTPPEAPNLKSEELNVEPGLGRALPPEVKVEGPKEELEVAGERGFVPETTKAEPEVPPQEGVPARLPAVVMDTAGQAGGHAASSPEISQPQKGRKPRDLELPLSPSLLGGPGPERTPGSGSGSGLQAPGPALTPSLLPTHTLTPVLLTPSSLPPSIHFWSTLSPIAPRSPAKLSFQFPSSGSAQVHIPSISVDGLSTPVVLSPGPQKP
# Summary of the method: as §1
# GABPA = biological target: T3, GABPA (Homo sapiens, UniProt Q06546 1-454); conditions: protein: recombinant; tags: N-terminal GST; dsDNA, one strand shown
# T3 sequence: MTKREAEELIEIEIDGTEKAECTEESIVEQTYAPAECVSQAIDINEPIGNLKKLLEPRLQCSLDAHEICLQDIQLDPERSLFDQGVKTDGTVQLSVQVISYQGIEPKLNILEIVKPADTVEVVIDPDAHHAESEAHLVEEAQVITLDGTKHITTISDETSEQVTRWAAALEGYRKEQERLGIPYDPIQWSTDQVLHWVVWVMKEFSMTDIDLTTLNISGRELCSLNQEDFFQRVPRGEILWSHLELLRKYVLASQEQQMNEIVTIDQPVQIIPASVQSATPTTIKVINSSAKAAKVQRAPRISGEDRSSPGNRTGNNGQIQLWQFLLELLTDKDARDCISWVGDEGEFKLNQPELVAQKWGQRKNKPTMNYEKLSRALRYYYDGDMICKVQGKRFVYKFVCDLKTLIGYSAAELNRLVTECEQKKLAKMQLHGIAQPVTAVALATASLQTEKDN
# Summary of the method: as §1
# ERG = biological target: T4, ERG (Homo sapiens, UniProt P11308 1-479); conditions: protein: recombinant; tags: N-terminal GST; dsDNA, one strand shown
# T4 sequence: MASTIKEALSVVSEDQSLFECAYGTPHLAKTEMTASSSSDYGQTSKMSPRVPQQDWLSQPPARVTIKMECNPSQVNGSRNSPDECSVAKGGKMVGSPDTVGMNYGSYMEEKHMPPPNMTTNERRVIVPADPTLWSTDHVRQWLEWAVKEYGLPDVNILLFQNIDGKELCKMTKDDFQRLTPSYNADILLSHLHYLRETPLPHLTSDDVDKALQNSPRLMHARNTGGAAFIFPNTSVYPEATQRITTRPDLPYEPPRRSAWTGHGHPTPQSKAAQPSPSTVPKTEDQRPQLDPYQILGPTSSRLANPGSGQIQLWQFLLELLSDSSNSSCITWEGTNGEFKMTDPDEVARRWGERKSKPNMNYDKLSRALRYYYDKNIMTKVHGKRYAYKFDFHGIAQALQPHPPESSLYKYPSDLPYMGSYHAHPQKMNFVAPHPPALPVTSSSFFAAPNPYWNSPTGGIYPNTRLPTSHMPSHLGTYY
# Summary of the method: as §1
# ELF1 = ELF1 (Homo sapiens, UniProt P32519 1-619); conditions: protein: recombinant; tags: N-terminal GST; dsDNA, one strand shown
# Sequence of ELF1 (P32519 whole entry): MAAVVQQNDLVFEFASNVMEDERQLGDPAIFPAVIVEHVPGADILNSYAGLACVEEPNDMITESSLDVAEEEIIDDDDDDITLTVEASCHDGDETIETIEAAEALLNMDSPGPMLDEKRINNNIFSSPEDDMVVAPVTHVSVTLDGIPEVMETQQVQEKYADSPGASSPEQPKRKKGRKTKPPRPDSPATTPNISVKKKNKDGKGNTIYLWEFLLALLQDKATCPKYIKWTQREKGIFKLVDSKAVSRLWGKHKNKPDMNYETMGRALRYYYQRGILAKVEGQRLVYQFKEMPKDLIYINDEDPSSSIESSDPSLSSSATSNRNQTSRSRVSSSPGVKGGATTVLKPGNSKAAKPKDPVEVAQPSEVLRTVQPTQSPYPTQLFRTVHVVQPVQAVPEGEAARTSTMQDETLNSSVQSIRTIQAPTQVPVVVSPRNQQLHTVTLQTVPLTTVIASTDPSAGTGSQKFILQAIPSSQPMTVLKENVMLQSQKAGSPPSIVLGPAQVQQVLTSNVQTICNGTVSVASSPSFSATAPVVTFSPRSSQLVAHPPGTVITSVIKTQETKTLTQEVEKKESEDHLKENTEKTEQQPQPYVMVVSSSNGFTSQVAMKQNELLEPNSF
# Summary of the method: as §1
# EHF = biological target: T5, EHF (Homo sapiens, UniProt Q9NZC4 1-300); conditions: protein: recombinant; tags: N-terminal GST; dsDNA, one strand shown
# T5 sequence: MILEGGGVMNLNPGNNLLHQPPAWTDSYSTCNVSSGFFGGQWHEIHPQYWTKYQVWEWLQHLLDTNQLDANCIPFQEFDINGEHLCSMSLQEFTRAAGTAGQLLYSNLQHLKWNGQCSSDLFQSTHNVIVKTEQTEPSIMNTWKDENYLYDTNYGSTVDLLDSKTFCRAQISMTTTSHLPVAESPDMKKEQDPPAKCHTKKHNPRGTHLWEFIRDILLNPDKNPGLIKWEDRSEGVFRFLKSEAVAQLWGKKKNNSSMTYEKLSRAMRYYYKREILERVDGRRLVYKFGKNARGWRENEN
# Summary of the method: as §1
# SPI1 = SPI1 (Homo sapiens, UniProt P17947 1-270); conditions: protein: recombinant; tags: N-terminal GST; dsDNA, one strand shown
# Summary of the method: as §1
# SPIB = SPIB (Homo sapiens, UniProt Q01892 1-262); conditions: protein: recombinant; tags: N-terminal GST; dsDNA, one strand shown
# Sequence of SPIB (Q01892 whole entry): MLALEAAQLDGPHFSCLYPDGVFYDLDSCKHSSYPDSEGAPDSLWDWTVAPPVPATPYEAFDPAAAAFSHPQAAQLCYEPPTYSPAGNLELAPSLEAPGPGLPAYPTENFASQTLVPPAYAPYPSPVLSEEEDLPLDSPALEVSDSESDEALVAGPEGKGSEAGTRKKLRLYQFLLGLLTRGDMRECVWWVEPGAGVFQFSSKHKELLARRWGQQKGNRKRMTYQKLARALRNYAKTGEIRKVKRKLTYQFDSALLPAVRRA
# Summary of the method: as §1
# ELK3 = biological target: T6, ELK3 (Homo sapiens, UniProt P41970 1-407); conditions: protein: recombinant; tags: N-terminal GST; dsDNA, one strand shown
# T6 sequence: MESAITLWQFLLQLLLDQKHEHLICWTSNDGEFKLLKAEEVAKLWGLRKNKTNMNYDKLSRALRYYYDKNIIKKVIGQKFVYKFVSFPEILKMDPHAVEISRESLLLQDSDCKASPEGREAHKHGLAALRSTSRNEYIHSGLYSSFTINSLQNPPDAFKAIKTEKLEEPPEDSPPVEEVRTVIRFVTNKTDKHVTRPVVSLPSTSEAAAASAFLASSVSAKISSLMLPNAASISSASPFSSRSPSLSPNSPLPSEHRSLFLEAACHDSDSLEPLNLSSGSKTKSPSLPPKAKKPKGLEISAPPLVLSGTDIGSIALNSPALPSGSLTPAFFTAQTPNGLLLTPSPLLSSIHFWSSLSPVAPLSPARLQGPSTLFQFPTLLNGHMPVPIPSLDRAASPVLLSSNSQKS
# Summary of the method: as §1
# FEV = biological target: T7, FEV (Homo sapiens, UniProt Q99581 1-238); conditions: protein: recombinant; tags: N-terminal GST; dsDNA, one strand shown
# T7 sequence: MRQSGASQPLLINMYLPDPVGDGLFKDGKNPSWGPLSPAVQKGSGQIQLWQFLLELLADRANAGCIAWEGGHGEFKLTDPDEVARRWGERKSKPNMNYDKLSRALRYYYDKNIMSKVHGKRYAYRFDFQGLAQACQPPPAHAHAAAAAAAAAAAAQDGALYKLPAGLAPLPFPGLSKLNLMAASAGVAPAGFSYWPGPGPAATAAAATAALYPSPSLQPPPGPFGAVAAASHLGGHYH
# Summary of the method: as §1
# ETV5 = ETV5 (Homo sapiens, UniProt P41161 1-510); conditions: protein: recombinant; tags: N-terminal GST; dsDNA, one strand shown
# Sequence of ETV5 (P41161 whole entry): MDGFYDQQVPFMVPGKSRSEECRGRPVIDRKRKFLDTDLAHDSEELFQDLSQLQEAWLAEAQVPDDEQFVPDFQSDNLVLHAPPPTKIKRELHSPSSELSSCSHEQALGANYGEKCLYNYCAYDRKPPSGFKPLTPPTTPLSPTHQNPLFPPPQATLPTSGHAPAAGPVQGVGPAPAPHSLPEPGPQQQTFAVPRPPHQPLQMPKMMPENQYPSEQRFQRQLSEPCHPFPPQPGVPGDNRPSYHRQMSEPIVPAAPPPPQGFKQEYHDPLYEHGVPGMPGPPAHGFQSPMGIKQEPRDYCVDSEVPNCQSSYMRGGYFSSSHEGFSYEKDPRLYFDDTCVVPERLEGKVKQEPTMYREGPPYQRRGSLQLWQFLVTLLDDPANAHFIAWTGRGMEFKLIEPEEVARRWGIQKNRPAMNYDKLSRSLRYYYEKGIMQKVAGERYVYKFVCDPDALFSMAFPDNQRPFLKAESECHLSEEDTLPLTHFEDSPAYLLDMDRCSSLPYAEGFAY
# Summary of the method: as §1
# HSF1 = HSF1 (Homo sapiens, UniProt Q00613 1-529); conditions: protein: recombinant; tags: N-terminal GST; chain copies: 3; dsDNA, one strand shown
# Sequence of HSF1 (Q00613 whole entry): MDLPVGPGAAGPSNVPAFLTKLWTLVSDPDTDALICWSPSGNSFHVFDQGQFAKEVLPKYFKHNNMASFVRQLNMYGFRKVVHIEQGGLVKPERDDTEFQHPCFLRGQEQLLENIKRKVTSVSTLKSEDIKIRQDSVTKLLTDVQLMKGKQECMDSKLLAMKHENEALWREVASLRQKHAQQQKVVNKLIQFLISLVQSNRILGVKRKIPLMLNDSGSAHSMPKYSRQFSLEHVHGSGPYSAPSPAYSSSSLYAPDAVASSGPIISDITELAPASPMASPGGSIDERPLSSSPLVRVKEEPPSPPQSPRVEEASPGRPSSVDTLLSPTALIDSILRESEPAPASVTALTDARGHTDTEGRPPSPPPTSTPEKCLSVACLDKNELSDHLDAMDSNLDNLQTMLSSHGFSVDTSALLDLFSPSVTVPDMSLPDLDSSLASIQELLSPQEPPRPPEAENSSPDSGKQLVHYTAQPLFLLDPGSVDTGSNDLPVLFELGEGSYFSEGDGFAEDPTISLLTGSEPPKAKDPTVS
# Summary of the method: as §1
# SPIC = biological target: T8, SPIC (Homo sapiens, UniProt Q8N5J4 1-248); conditions: protein: recombinant; tags: N-terminal GST; dsDNA, one strand shown
# T8 sequence: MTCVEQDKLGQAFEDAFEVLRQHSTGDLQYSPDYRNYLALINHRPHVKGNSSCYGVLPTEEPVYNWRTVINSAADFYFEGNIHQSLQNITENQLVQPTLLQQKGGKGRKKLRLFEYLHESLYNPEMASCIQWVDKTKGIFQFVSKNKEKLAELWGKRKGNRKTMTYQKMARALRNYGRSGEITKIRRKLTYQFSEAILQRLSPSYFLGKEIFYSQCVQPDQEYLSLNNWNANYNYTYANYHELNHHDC
# Summary of the method: as §1
# ELF4 = ELF4 (Homo sapiens, UniProt Q99607 1-663); conditions: protein: recombinant; tags: N-terminal GST; dsDNA, one strand shown
# Sequence of ELF4 (Q99607 whole entry): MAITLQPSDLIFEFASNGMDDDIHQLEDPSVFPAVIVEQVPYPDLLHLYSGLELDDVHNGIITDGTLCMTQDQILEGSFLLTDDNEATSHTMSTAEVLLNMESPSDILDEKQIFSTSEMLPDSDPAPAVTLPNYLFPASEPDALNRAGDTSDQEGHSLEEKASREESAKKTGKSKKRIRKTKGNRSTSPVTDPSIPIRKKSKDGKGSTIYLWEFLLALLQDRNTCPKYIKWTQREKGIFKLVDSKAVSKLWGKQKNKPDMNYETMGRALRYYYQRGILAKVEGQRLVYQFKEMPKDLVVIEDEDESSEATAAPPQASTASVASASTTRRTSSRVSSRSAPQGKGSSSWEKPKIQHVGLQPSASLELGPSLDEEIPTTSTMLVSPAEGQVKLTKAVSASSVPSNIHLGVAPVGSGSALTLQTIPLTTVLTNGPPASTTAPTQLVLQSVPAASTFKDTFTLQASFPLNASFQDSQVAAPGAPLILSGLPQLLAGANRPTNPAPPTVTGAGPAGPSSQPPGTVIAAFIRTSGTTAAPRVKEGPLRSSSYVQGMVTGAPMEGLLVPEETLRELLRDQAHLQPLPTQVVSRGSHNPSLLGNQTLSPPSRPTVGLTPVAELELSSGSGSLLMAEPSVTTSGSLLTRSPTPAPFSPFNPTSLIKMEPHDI
# Summary of the method: as §1
# ELK4 = biological target: T9, ELK4 (Homo sapiens, UniProt P28324-2 1-405); conditions: protein: recombinant; tags: N-terminal GST; dsDNA, one strand shown
# T9 sequence: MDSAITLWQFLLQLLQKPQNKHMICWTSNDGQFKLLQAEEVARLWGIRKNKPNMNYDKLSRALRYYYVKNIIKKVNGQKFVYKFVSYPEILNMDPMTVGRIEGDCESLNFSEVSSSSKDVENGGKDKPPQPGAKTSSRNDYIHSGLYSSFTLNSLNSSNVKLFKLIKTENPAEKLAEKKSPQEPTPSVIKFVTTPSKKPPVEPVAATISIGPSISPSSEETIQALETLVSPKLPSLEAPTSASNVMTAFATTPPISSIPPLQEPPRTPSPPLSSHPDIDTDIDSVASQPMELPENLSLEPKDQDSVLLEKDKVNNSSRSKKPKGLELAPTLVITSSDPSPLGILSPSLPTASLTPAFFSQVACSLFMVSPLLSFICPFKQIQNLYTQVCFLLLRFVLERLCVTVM
# Summary of the method: as §1
# ETV2 = biological target: T10, ETV2 (Homo sapiens, UniProt O00321 1-342); conditions: protein: recombinant; tags: N-terminal GST; dsDNA, one strand shown
# T10 sequence: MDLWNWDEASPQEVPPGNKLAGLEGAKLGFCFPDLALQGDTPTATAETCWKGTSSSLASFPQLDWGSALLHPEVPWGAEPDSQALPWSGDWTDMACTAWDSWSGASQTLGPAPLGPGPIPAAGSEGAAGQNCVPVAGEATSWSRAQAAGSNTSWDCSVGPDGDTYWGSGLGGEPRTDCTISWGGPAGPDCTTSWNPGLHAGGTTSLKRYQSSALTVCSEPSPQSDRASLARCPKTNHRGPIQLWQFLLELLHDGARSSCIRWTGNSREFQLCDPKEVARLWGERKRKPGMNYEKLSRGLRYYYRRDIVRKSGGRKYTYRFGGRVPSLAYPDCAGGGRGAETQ
# Summary of the method: as §1
# ELF3 = biological target: T11, ELF3 (Homo sapiens, UniProt P78545 1-371); conditions: protein: recombinant; tags: N-terminal GST; dsDNA, one strand shown
# T11 sequence: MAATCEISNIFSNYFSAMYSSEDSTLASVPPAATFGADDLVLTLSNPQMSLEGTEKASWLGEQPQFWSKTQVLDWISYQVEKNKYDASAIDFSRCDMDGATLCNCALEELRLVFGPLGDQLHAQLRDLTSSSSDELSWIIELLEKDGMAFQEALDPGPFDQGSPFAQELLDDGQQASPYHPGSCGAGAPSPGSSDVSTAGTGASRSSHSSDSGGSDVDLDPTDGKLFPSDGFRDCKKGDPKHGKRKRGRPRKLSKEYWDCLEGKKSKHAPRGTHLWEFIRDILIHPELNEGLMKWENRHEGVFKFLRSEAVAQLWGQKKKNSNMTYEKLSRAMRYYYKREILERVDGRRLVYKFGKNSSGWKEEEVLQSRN
# Summary of the method: as §1
# CRX = CRX (Homo sapiens, UniProt O43186 1-299); conditions: protein: recombinant; tags: N-terminal GST; dsDNA, one strand shown
# Sequence of CRX (O43186 whole entry): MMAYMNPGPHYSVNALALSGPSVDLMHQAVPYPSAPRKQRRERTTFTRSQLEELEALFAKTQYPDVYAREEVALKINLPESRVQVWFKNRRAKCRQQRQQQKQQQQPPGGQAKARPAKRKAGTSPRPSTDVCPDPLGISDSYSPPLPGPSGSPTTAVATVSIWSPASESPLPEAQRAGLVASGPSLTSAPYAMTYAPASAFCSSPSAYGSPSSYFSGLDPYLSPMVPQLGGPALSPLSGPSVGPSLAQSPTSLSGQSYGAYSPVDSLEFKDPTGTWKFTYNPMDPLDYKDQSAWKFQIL
# Summary of the method: as §1
# ETV1 = ETV1 (Homo sapiens, UniProt P50549 1-477); conditions: protein: recombinant; tags: N-terminal GST; dsDNA, one strand shown
# Sequence of ETV1 (P50549 whole entry): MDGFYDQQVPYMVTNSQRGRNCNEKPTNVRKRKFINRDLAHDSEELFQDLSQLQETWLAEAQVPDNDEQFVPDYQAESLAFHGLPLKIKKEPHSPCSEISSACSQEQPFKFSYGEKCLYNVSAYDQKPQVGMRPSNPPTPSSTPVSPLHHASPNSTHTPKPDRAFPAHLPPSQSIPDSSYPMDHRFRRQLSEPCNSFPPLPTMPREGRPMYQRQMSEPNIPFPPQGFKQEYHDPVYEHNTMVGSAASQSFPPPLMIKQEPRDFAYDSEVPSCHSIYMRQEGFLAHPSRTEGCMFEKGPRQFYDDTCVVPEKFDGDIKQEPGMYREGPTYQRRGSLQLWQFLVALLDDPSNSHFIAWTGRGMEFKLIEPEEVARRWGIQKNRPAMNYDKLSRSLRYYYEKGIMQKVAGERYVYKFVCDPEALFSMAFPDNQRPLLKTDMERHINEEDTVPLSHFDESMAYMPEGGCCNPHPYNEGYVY
# Summary of the method: as §1
sequence,measurement,setting,value
TCCCTG,binding signal,FLI1,"1.28 fold enrichment (6-mer frequency, TF over GST control)"
same,binding signal,ELK1,"1.25 fold enrichment (6-mer frequency, TF over GST control)"
same,binding signal,GABPA,"1.36 fold enrichment (6-mer frequency, TF over GST control)"
same,binding signal,ERG,"1.28 fold enrichment (6-mer frequency, TF over GST control)"
same,binding signal,ELF1,"1.32 fold enrichment (6-mer frequency, TF over GST control)"
same,binding signal,EHF,"1.33 fold enrichment (6-mer frequency, TF over GST control)"
same,binding signal,SPI1,"1.29 fold enrichment (6-mer frequency, TF over GST control)"
same,binding signal,SPIB,"1.35 fold enrichment (6-mer frequency, TF over GST control)"
same,binding signal,ELK3,"1.14 fold enrichment (6-mer frequency, TF over GST control)"
same,binding signal,FEV,"1.28 fold enrichment (6-mer frequency, TF over GST control)"
same,binding signal,ETV5,"1.35 fold enrichment (6-mer frequency, TF over GST control)"
same,binding signal,HSF1,"1.24 fold enrichment (6-mer frequency, TF over GST control)"
same,binding signal,SPIC,"1.38 fold enrichment (6-mer frequency, TF over GST control)"
same,binding signal,ELF4,"1.31 fold enrichment (6-mer frequency, TF over GST control)"
same,binding signal,ELK4,"1.19 fold enrichment (6-mer frequency, TF over GST control)"
same,binding signal,ETV2,"1.38 fold enrichment (6-mer frequency, TF over GST control)"
same,binding signal,ELF3,"1.2 fold enrichment (6-mer frequency, TF over GST control)"
same,binding signal,CRX,"1.3 fold enrichment (6-mer frequency, TF over GST control)"
same,binding signal,ETV1,"1.35 fold enrichment (6-mer frequency, TF over GST control)"
